Assay outcomes: PubChem, National Center for Advancing Translational Sciences (NCATS)
FMDV inh – foot and mouth disease virus antiviral activity; FMDV antiviral cell-based qHTS; hit rate 1.2% among 410,000; AID 1159524; Potency, µM (titrated, usually from 57.9 µM), most hits filed as inhibitors; calls by dose curve; tested in HEK293T cells; further: read-out not given here; nearly all actives have a fitted effect of over 45% in size
MARV entry inh – inhibitors of Marburg virus binding or cell entry; Marburg virus pseudotyped entry inhibition, cell reporter; Potency, µM (titrated, usually from 37.8 µM), most hits filed as inhibitors; hit rate 1.8% among 300,000; AID 540276; calls by dose curve; tested in HEK293 cells
HCMV inh – inhibitors of human cytomegalovirus; HFF cells, HCMV-luciferase reporter, 72 h; stronger effect = lower value; activity change, negative = inhibition, % at 57.5 µM; hit rate 4.5% among 410,000; in the data active means activity change below about -60%; inconclusive means no clear call, values can overlap the other calls; inactive means above about -39%
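Two compound doses tested in HFFs infected with HCMV-luciferase, MOI 1 PFU/cell, 72 h at 37C. Lysate luminescence read with OneGlo; data normalized against buffer-only and 10uM Salinomycin inhibitor controls.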
Lassa entry inh – Lassa virus entry inhibition | Lassa virus pseudotype entry inhibition, cell reporter | Potency, µM (titrated, usually from 37.9 µM), hits mostly inhibitors | hit rate 1.2% among 300,000 | AID 540256; calls by dose curve; tested in HEK293 cells; further: nearly all actives have a fitted effect of over 50% in size
Of the large screens only hits and unclear results are named; the others gave an inactive call. Rows were chosen to be rich in hits. Some 6.2% of all compounds tested hit in one or more screens of this group.

COc1cccc(-c2onc3ccc(C(C)=O)cc23)c1	HCMV inh -70 (no result: MARV entry inh, Lassa entry inh)
COc1ccc(C(=O)N/N=C/c2cc(Br)ccc2O)cc1OC	MARV entry inh 8.9µM, HCMV inh -97, Lassa entry inh 2.5µM
Cc1cc(N2CCCCC2)n2ncc(-c3ccc(Cl)cc3)c2n1	MARV entry inh inconclusive, Lassa entry inh inconclusive
O=C(c1ccc2ccccc2c1)C1CCCN(C(=O)CN2C(=O)CSC2=O)C1 (stereo not drawn)	HCMV inh -68
CC(C)CC(c1nnnn1Cc1ccco1)N1CCN(c2cccc(Cl)c2)CC1 (stereo not drawn)	FMDV inh inconclusive, MARV entry inh 8.91µM, Lassa entry inh inconclusive
COc1ccc(OCCn2c(=N)n(CCO)c3ccccc32)cc1	MARV entry inh inconclusive
COc1ccc2c(c1)C(=O)/C(=C/C=C/c1ccccc1)CC2	none
S=c1[nH]c2cnc(Cl)nc2[nH]1	HCMV inh -68.3
Cc1ccc(NC(=O)c2ccc(CN3CCc4ccccc4C3)cc2)cc1	MARV entry inh inconclusive, HCMV inh -79.5, Lassa entry inh inconclusive
O=C(Nc1ccc2nc3ccccc3nc2c1)c1ccccc1	MARV entry inh inconclusive, Lassa entry inh 11µM
CC(C)Cn1c(N)c(C(=O)COC(=O)Cc2cccs2)c(=O)n(C)c1=O	FMDV inh inconclusive
COc1ccc(S(=O)(=O)N2CCCCCC2)cc1C(=O)N1CCN(c2ccccc2C)CC1	none (no result: MARV entry inh, Lassa entry inh)
Cc1cccc(N(C)C(=O)CCS(=O)(=O)c2cc3c(cc2Cl)NC(=O)CO3)c1	none (no result: MARV entry inh, Lassa entry inh)
O=Cc1c(N2CCN(c3ccccc3)CC2)nc2ccccn2c1=O	none (no result: MARV entry inh, Lassa entry inh)
CC1CCc2sc(C(=O)N(C)CC(=O)Nc3ccc(N4CCOCC4)cc3)cc2C1 (stereo not drawn)	HCMV inh -68
CC(C)Cn1c(N)c(C(=O)COC(=O)/C=C/c2cccs2)c(=O)n(C)c1=O	FMDV inh 18µM, MARV entry inh inconclusive, HCMV inh -73, Lassa entry inh inconclusive
COCc1[nH]nc2c1C(c1ccc(OC)c(OC)c1)C(C#N)=C(N)O2 (stereo not drawn)	none
O=C(CNS(=O)(=O)c1cccs1)N1CCN(c2cccc(C(F)(F)F)c2)CC1	none (no result: MARV entry inh)
CNC(=O)COc1ccc(Nc2nnc(-c3ccc(C)c(S(=O)(=O)NC(C)(C)C)c3)c3ccccc23)cc1	HCMV inh inconclusive, Lassa entry inh inconclusive (no result: MARV entry inh)
CC(C)CC(=O)N1CCN(S(=O)(=O)c2ccc3ccccc3c2)CC1	FMDV inh inconclusive, HCMV inh -88
CC(C(=O)NC1=NCCS1)N1C(=O)c2ccccc2C1=O (stereo not drawn)	none
Cc1cc(N2CCN(C)CC2)nc(N2CCOCC2)n1	none
Cc1cc(-c2ccccc2)n2ncc(-c3ccccc3)c2n1	MARV entry inh 3.7µM, HCMV inh -60, Lassa entry inh inconclusive
CC(=O)c1cccc(NS(=O)(=O)c2ccc(NC(=O)N3CCCCC3)cc2)c1	FMDV inh inconclusive, MARV entry inh 2.2µM, HCMV inh -71, Lassa entry inh inconclusive
CN(C)S(=O)(=O)c1ccc(C(=O)Nc2nc(-c3ccccc3)c(C(=O)c3ccccc3)s2)cc1	FMDV inh inconclusive
C=CCC[C@@H](Cc1ccc(F)cc1)C(=O)OC[C@H](C)NC(=O)[C@@H](CC=C)CC(=O)N(CCO)Cc1ccccc1	none (no result: MARV entry inh, Lassa entry inh)
CC(C)C(c1nnnn1Cc1ccco1)N1CCN(c2nc3ccccc3s2)CC1 (stereo not drawn)	FMDV inh 22.4µM, HCMV inh inconclusive, Lassa entry inh inconclusive
O=C(NC1CC(=O)N(c2ccc(F)cc2)C1)N1CCN(C(=O)c2ccco2)CC1 (stereo not drawn)	none
COc1ccc(-c2cn3cc(C)ccc3n2)cc1Br	MARV entry inh 14.1µM, Lassa entry inh inconclusive
Fc1ccc(CN2CCN(c3ncnc4scc(-c5ccc(F)cc5)c34)CC2)cc1	FMDV inh inconclusive, HCMV inh -86 (no result: MARV entry inh, Lassa entry inh)
O=C(N/N=C/c1ccc2ncccc2c1)c1ccco1	MARV entry inh 1.26µM, Lassa entry inh 2.51µM
OCCNc1nc(-c2ccccc2)nc2ccccc12	none
Cc1ccc(-c2nc(-c3ccccn3)no2)cc1	FMDV inh 2.8µM, MARV entry inh 1.1µM, HCMV inh -91, Lassa entry inh 0.32µM
CCCC1=Nc2cc(C(=O)NCCc3ccccc3)ccc2Sc2ccc(C)cc21	MARV entry inh inconclusive, HCMV inh -67.2
COc1ccc2oc(C(=O)OCC(=O)N3CC(C)CC(C)C3)c(C)c2c1 (stereo not drawn)	none
COC(=O)c1c(C)oc2ccc(N(C(=O)c3ccncc3)S(=O)(=O)c3cc(C)ccc3C)cc12	HCMV inh -64.8, Lassa entry inh inconclusive
O=C(O)CN(c1ccc2c(c1)OCCO2)S(=O)(=O)c1ccccc1	HCMV inh -69.0
CSCCC(NC(=O)c1ccccc1)C(=O)O (stereo not drawn)	none
CC(C)(C)C1CCC2(CC1)C(C#N)=C(SCC(=O)NC1CCCCC1)NC(=O)C2C#N (stereo not drawn)	HCMV inh -63.0 (no result: FMDV inh)
COc1ccc(N2CCN(S(=O)(=O)c3c(C)[nH]c(C)c3C(=O)N3CCCC3)CC2)cc1	HCMV inh inconclusive
Nc1ccc(C(=O)n2c3ccccc3c3ccccc32)cc1	FMDV inh inconclusive, MARV entry inh 3.98µM, HCMV inh -79.1, Lassa entry inh inconclusive
CC1CCC(NC(=O)c2ccc3c(c2)S(=O)(=O)c2ccccc2C3=O)CC1 (stereo not drawn)	HCMV inh -67.1 (no result: MARV entry inh, Lassa entry inh)
Cc1ccc(C)c(N2CCN(CCCNC(=O)c3cnn(-c4ccccc4Cl)c3C3CCN(C(=O)OC(C)(C)C)CC3)CC2)c1	FMDV inh inconclusive, HCMV inh -105, Lassa entry inh inconclusive (no result: MARV entry inh)
O=C(Nc1ccc(F)c(F)c1)c1cc(S(=O)(=O)NC2CCCCCC2)ccc1F	HCMV inh inconclusive (no result: MARV entry inh)
Cc1ccn2c(NC(=O)C(C)(C)Oc3ccc(Cl)cc3)c(-c3cccs3)nc2c1	MARV entry inh inconclusive, HCMV inh -60, Lassa entry inh inconclusive
COc1cccc(CNS(=O)(=O)c2cc3c(cc2C)NC(=O)CO3)c1	none (no result: MARV entry inh, Lassa entry inh)
Cn1cc(S(=O)(=O)c2cccc(Cl)c2)c(=O)c2cc(F)c(N3CCN(c4ccc(F)cc4)CC3)cc21	none (no result: MARV entry inh)
O=C(Nc1ccc(Oc2cccnc2)cc1)c1ccccc1F	MARV entry inh inconclusive, HCMV inh -86
O=C(Nc1nc2ccccc2s1)C1CCN(S(=O)(=O)c2cc([N+](=O)[O-])ccc2Cl)CC1	FMDV inh 35.5µM (no result: MARV entry inh, Lassa entry inh)
CC(=O)NC1(c2ccccc2)CCN(Cc2nnnn2C(C)(C)C)CC1	none
Cc1ccc(C)c(N2CCN(CCCNC(=O)c3cnn(-c4ccc(F)cc4)c3C3CCN(C(=O)OC(C)(C)C)CC3)CC2)c1	FMDV inh inconclusive (no result: MARV entry inh)
C[C@@H]([C@H](O)c1ccc(O)cc1)N1CCC(Cc2ccccc2)CC1	MARV entry inh 21µM (no result: HCMV inh, Lassa entry inh)
C=CCN1C(=O)NC2(CCCCC2)C1=O	MARV entry inh inconclusive
CCOc1ccc(/C=N/OCC(=O)Nc2ccc(OCc3ccccc3)cc2)cc1OC	MARV entry inh inconclusive
CCOc1ccc(N2CC(C(=O)NCC(=O)Nc3ccc(F)c(F)c3F)CC2=O)cc1 (stereo not drawn)	none (no result: MARV entry inh, Lassa entry inh)
Ic1ccccc1CNC1C2CCN(CC2)C1C(c1ccccc1)c1ccccc1 (stereo not drawn)	MARV entry inh 4.6µM, Lassa entry inh 6.5µM (no result: FMDV inh, HCMV inh)
